Dicer processing: blocks human Dicer maturation of pre-miR-21. Q9UPY3. cat-ELCCA pre-miR-21 Dicer processing, chemiluminescence; stronger effect = higher value. z-score at 25 µM. 47,000 tested, 6% active. AID 1347074; in the data active means z-score above about 3, passing the limit was not always enough;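 further: higher signal means more uncleaved substrate so more Dicer inhibition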
Hits are given with their value; i = inactive. Shown is part of a subset that was picked to be rich in hits.

SMILES | Dicer processing
CC(=O)Nc1nc2c(s1)Cc1ccccc1-2 | i
COc1cccc(N2Cc3ccccc3C2)c1 | i
CN(C)/C=N/C(=S)Nc1cccc(C(F)(F)F)c1 | 4.9
O=C(NNC(=O)c1csc(COc2ccc(C3SCCS3)cc2)n1)c1ccc(Cl)cc1 | i
Cc1cccc(NC(=O)c2ccccc2)n1 | i
CCOC(=O)c1sc(S(C)=NC(=O)c2ccc(Cl)cc2)c2c1CCC=C2 (configuration not stated) | i
CCCCOc1cc([N+](=O)[O-])c(OCCCC)cc1N1CCOCC1 | i
C=CCOc1cccc(C(Nc2ccccn2)c2ccc3cccnc3c2O)c1 (configuration not stated) | i
O=C(O)CC12OC3C4C5CC(C6C5C3C61)C42 (configuration not stated) | i
COc1cccc(Cn2c(-c3nonc3N)nc3ccccc32)c1 | 4.23
O=C1c2oc3ccc(F)cc3c(=O)c2C(c2cccc(O)c2)N1Cc1ccccc1 (configuration not stated) | i
O=S(=O)(Nc1ccccc1C(F)(F)F)c1cccs1 | i
O=C(Nc1nnc(SCCN2C(=O)c3ccccc3S2(=O)=O)s1)c1ccccc1 | 3.5
CN1CC=C(/C=C/c2ccccc2)CC1 | 3.8
CC1CC(=O)c2cnn(-c3nc4ccccc4s3)c2C1 (configuration not stated) | 3.04
CC(CC(=O)O/N=C/c1c(Cl)cccc1Cl)S(=O)(=O)c1ccc(Cl)cc1 (configuration not stated) | i
C=C(C)CSc1nc(=O)cc(N)n1-c1ccc(F)cc1 | i
COc1ccc(-c2nc(-n3c(C)c4c(C)nnc(C)c4c3C)sc2C)cc1 | i
Cc1cc(N=CN(C)C)cc(Cl)c1OS(=O)(=O)c1cc(Cl)cc(Cl)c1 | i
O=C(Nc1nnn(-c2ccc([N+](=O)[O-])cc2)c1-c1ccccc1)N1CCOCC1 | i
O=C1C(Oc2ccccc2)C(c2ccc3c(c2)OCO3)N1CCc1ccc(F)cc1 (configuration not stated) | i
O=C1CCC(=O)N1CNc1ccc(Cl)cc1 | 4
Cc1nn(-c2cccc(C(F)(F)F)c2)c(=O)c2nc(-c3ccccc3)sc12 | i
CC(=O)OCc1c(C)c(C)c(C)c(C)c1C | i
Cc1ccccc1C1CC(=O)c2c(ccc3ccccc23)N1 (configuration not stated) | i
SMILES | Dicer processing
COc1ccc(CNCC2(O)CCOC(C)(C)C2)cc1 (configuration not stated) | 3.6
Clc1cc2nc3c(nc2cc1Cl)CCCC3 | i
O=C(NC(c1ccccc1)c1ccc2cccnc2c1O)c1ccccc1 (configuration not stated) | 6
Cc1ccc(C)c(Nc2nc(-c3cccnc3)cs2)c1 | 3.3
COc1cccc2c1OC(c1cccs1)N1N=C(c3ccccc3O)CC21 (configuration not stated) | i
Cn1nc(C(F)(F)F)c2cc(-c3nc(-c4ccc(C(F)(F)F)cc4)no3)sc21 | i
Cc1cc(C)c2oc(-c3ccc(C)c(N)c3)nc2c1 | 3.19
N#Cc1cc(-c2nc3ccccc3[nH]2)c(N)n2c1nc1ccccc12 | i
CCCOC(=O)C(C)Oc1ccc2c(=O)c(-c3ccc(Cl)cc3)coc2c1 (configuration not stated) | 3.2
Nc1ccc(-c2nc3ccccc3n2CCOc2ccccc2)cc1 | 4.33
Cc1ccc(NC(c2ccccn2)c2ccc3cccnc3c2O)c(C)c1 (configuration not stated) | i
O=C(Nc1ccc2oc(-c3ccccc3Cl)nc2c1)c1ccc([N+](=O)[O-])o1 | i
CCOC(=O)C(=CN(C)c1ccccc1)C(=O)OCC | i
COc1ccc(C2CC(=O)c3cnc(N4CCN(c5ccccn5)CC4)nc3C2)cc1OC (configuration not stated) | i
Cc1[nH]c(-c2ccccn2)nc(=S)c1Cl | i
CCSCCOC(=O)C1=C(C)NC2=C(C(=O)CC(c3cccs3)C2)C1c1ccc(O)c(OC)c1 (configuration not stated) | 5.4
COc1cc(C(=O)NNC(=S)NC2CC3C=CC2C3)cc(OC)c1OC (configuration not stated) | i
Cc1cc(NC(=O)CCC(=O)O)n(C)n1 | i
Cn1c2c(c(=O)n(C)c1=O)CN(CCO)CN2 | i
Clc1ccc(-c2nc3ccccc3s2)cc1 | i
Cc1nnc(SCc2cc(Br)cc(Br)c2)[nH]c1=O | i
CCCOc1ccc(C2c3c(oc4ccccc4c3=O)C(=O)N2c2ccc(C)cn2)cc1OCC (configuration not stated) | i
Cc1cc([N+](=O)[O-])nn1CC(=O)Nc1ccccn1 | i
O=C(NCc1ccc(Cl)cc1Cl)c1cc2cc(Cl)ccc2[nH]1 | i
O=C(c1cn(CCOc2ccccc2F)c2ccccc12)C1CC1 | i
SMILES | Dicer processing
COc1cc(C2C(C(=O)OC(C)C)=C(C)Nc3nc4ccccc4n32)ccc1O (configuration not stated) | i
COc1cc(C2Oc3c(OC)cccc3C3CC(c4ccccc4O)=NN32)ccc1O (configuration not stated) | i
CCOCCOC(=O)C1=C(C)NC2=C(C(=O)CCC2)C1c1coc2ccc(C)cc2c1=O (configuration not stated) | i
Cn1c(Cc2cccs2)nnc1SCC(=O)c1c[nH]c2ccccc12 | i
Fc1cccc(-c2nnc(C3c4ccccc4Oc4ccccc43)o2)c1 | i
COc1cc2c(cc1OC)C1N(CC2)C(C(=O)c2cccs2)=NN1c1ccccc1 (configuration not stated) | i
COC(=O)C1=C(C)NC2=C(C(=O)CC(C)(C)C2)C1c1ccccc1OC (configuration not stated) | i
CCOC(=O)c1ccc2nc(C(F)(F)F)cc(N3CCN(C)CC3)c2c1 | i
C=CCn1c(-c2ccc(N)cc2)nc2ccccc21 | i
CC(Oc1ccc(Oc2ccc(C(F)(F)F)cc2)cc1)C(=O)Nc1ccc(Cl)cc1 (configuration not stated) | i
Nc1ccc2oc(-c3cccc(-c4nc5cc(N)ccc5o4)n3)nc2c1 | i
C=CCSc1nc2c(c(=O)n1CC)C1(CCCC1)Cc1ccccc1-2 | i
CCC1CC(C)(c2csc(Nc3ccc(C)cc3)n2)OC1=O (configuration not stated) | i
Cc1cc(N2C(=O)CC3(CCCC3)CC2=O)ccc1Br | 3.17
COc1ccc(C2CC(=O)C3=C(C2)NC(C)=C(C#N)C3c2cc3c(cc2Cl)OCO3)cc1 (configuration not stated) | i
Cc1ccnc(Nc2nc(-c3ccc(F)cc3)cs2)c1 | i
CCCCNC(=O)c1cccc2c1-c1ccccc1C2=O | i
CCSc1nc2c(c(=O)n1C)C1(CCCC1)Cc1ccccc1-2 | 6.2
COC(=O)C1=C(NC(=O)NC(=O)N(c2ccccc2)S(C)(=O)=O)CCS1 | i
CCOC(=O)c1cnc(NNS(=O)(=O)c2ccc(C(F)(F)F)cc2)nc1C(F)(F)F | i
Cc1nc(N=Nc2ccc(C(=O)O)cc2)c(COP(=O)(O)O)c(C=O)c1O | i
CCOC(=O)C1CN(C2CCCCC2)C(=O)C1=O (configuration not stated) | 5.1
COc1ccc(NC(=O)C2=Cc3cccc(OC)c3OC2)cc1 | 3.79
CCOc1ccc2nc(Nc3nc(O)cc(=O)[nH]3)nc(C)c2c1 | i
O=[N+]([O-])c1cc(CO)ccc1N1CCOCC1 | i
SMILES | Dicer processing
O=C1ON=C(c2ccccc2)/C1=C1\SC(C(=O)c2ccccc2)=NN1c1ccccc1 | 3.49
CC(=O)c1nnn(-c2cc(C(F)(F)F)cc(C(F)(F)F)c2)c1C | i
Cc1cccc(NC(=O)/C=C/C(=O)O)c1 | i
CSc1sc(-c2nc(C)cs2)c(C)c1-c1ccnc(SCc2ccc(Cl)cc2)n1 | i
COC(=O)c1cc(/C=C(\C#N)S(C)(=O)=O)cn1-c1ccc(Cl)cc1 | i
C=CCN1C(=O)/C(=C\c2ccc(OCc3ccccc3)cc2)N=C1c1ccccc1 | i
CCOC(=O)c1sc(N2CCCC2)c2c1CC(C)(C)CC2=O | i
COc1cc2cc(OS(=O)(=O)c3ccc(C)cc3)nc(C)c2cc1OC | i
O=S(=O)(Oc1cc(Cl)cc(Cl)c1)c1cc(S(=O)(=O)c2ccccc2)cs1 | i
